# SENP8 block-1 – human SENP8 protease inhibitors, primary screen, biochemical, fluorescence, Nedd8 protein substrate, uHTS. Sentrin-specific protease 8 (Homo sapiens), Q96LD8. recombinant SENP8. inhibition, % at 20 µM. 360,000 compounds, 0.64% hits; in the data active means inhibition mostly above about 40%, no sharp cut-off; inactive means mostly below about 27%
# Target sequence (Q96LD8 whole entry, looked up): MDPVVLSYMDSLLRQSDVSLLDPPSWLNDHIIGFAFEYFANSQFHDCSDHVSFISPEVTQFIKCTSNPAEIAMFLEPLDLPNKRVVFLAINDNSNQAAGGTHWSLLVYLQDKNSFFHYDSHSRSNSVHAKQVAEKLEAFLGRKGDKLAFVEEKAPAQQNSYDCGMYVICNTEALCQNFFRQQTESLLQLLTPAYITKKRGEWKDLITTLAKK
# SENP8 block-2 – SENP8 protease inhibitors, primary screen, biochemical, luminescence; 330,000 compounds, 1.2% hits; AID 2540, 2010; Sentrin-specific protease 8 (Homo sapiens), Q96LD8; inhibition, % at 10 µM; purified SENP8, Z-RLRGG-aminoluciferin cleavage; in the data active means inhibition above about 50%
# HSP90 refold inh – HSP90 inhibitors, primary screen, cell lysate, luminescence; Rabbit reticulocyte lysate, luciferase refolding luminescence, 3 h; AID 1789, 2009; 290,000 compounds, 0.91% hits; inhibition, % at 5.6 µM; Heat shock protein HSP 90 (rabbit reticulocyte lysate; luciferase refolding);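 active means inhibition above the screen-wide mean plus 3 SD, computed separately per campaign, cut at about 16% in these data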;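 further: inhibitors lower the luminescence because luciferase stays unfolded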
# SENP7 inh – SENP7 protease inhibitors, primary screen, biochemical, luminescence, uHTS; recombinant SENP7, Z-RLRGG-aminoluciferin luminescence, 40 min; 330,000 compounds, 1.5% hits; inhibition, % at 5 µM; Sentrin-specific protease 7 (Homo sapiens), Q9BQF6;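 active means inhibition above about 50% at the single test dose, limit read from the data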
# Target sequence (Q9BQF6 706-1050 limits assumed): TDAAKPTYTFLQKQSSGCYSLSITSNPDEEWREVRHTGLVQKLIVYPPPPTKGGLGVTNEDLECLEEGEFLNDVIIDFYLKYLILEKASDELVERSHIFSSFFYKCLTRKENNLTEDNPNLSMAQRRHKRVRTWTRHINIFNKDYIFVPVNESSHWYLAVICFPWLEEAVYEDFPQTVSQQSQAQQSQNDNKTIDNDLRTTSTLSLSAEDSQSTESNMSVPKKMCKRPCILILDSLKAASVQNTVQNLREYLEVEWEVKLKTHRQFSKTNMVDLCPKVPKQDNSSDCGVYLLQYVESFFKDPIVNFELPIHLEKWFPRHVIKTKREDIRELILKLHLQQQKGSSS
# SENP6 inh – SENP6 protease inhibitors, primary screen, biochemical, luminescence, uHTS; Recombinant SENP6 catalytic domain, aminoluciferin luminescence; inhibition, % at 10 µM; 330,000 compounds, 1.8% hits; AID 2599, 2010;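 active means inhibition above about 50% at the single tested dose, limit read from the data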
# SENP8 confirm – SENP8 protease inhibitors, retest, confirmation, biochemical, luminescence, single concentration | shares compounds with SENP7 inh | Recombinant SENP8, Z-RLRGG-aminoluciferin luminescence, 60 min | inhibition, % at 12.5 µM | 6,200 compounds, 40% hits;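 active means mean inhibition across replicates above about 50%, limit read from the data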
# SENP6 confirm – SENP6 protease inhibitors, confirmation, biochemical, luminescence, single concentration | recombinant SENP6, Z-RLRGG-aminoluciferin luminescence | 6,200 compounds, 58% hits | shares compounds with SENP7 inh | inhibition, % at 12.5 µM
# SENP7 conf – SENP7 protease inhibitors, retest, confirmation, biochemical, luminescence, single concentration; 6,200 compounds, 69% hits; shares compounds with SENP7 inh; recombinant SENP7, Z-RLRGG-aminoluciferin luminescence, 40 min; inhibition, % at 12.5 µM; AID 488917, 2010
# Casp3 SENP sel – caspase-3 protease inhibitors, confirmation, selectivity assay for SENP inhibitor project, biochemical, single concentration; AID 488918, 2010; purified caspase-3, Z-DEVD-aminoluciferin luminescence, 60 min; shares compounds with SENP7 inh; inhibition, % at 12.5 µM; 6,200 compounds, 60% hits;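 active means mean inhibition above about 50%, limit read from the data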
# SENP luc ctr – interferes with luciferase luminescence in SENP counter-screen. shares compounds with SENP7 inh. Pre-incubated SENP8/Z-RLRGG-aminoluciferin, luciferase luminescence interference. inhibition, % at 12.5 µM. 6,200 compounds, 39% hits. AID 488919;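 active means mean inhibition above about 50% when retested at one dose, limit read from the data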
# Hits are given with their value; – = inactive; · = no result shown. Sampled rows, rich in hits. Any-hit rate of the full collection: about 2.8%.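 How the source made its calls, unless noted: active means mean inhibition above about 50% in the one-dose retest (limit read from the data); inactive means the rest.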
SMILES,SENP8 block-1,SENP8 block-2,HSP90 refold inh,SENP7 inh,SENP6 inh,SENP8 confirm,SENP6 confirm,SENP7 conf,Casp3 SENP sel,SENP luc ctr
Nc1nnnn1/N=C/c1ccc(O)cc1,–,89,–,90,95,93,93,101,98,85
CNS(=O)(=O)c1cccc(C(=O)OCC(=O)Nc2sc3c(c2C#N)CCCCC3)c1,–,–,–,–,–,·,·,·,·,·
O=C(Nc1cccc(Br)c1)c1cccc(OC(=S)N2CCOCC2)c1,–,–,–,55,57,–,–,74,–,51
O=C(CSCc1ccc(F)cc1)Nc1ccccc1,–,–,–,65,–,–,–,–,–,–
COc1cc(C=O)ccc1OCc1ccccc1Br,–,70,–,66,75,–,68,89,69,73
CCn1c([N+](=O)[O-])nc2c1c(=O)[nH]c(=O)n2C,–,·,–,·,·,·,·,·,·,·
COc1ccc(C(=O)Nc2nc3ccccc3s2)c(OC)c1,–,98,91,101,97,88,100,103,98,–
O=C(Nc1ccsc1C(=O)O)c1ccc(Cl)cc1,–,90.7,–,88.1,93.6,94.9,95.8,101.3,96.1,94.9
C/C(CCC(C)C)=N\NC(=O)COc1ccccc1-c1ccccc1,–,·,–,·,·,·,·,·,·,·
Cc1cccc(NC(=O)c2ccc(NCC3CCCO3)c([N+](=O)[O-])c2)c1 (stereo not given),–,–,–,–,–,·,·,·,·,·
N#Cc1c(Nc2ccc(Cl)cc2)s[nH]c1=O,–,–,–,–,58.6,56.0,–,84.7,68.7,–
CCCn1cc(NC(=O)c2cc(-c3ccccc3)on2)cn1,–,–,–,–,–,·,·,·,·,·
Cc1[nH]n2c(=O)c3c(nc2c1-c1ccc(Cl)cc1)CCC3,–,–,–,–,–,·,·,·,·,·
Cc1nc(/C(N)=N/OC(=O)c2ccc(Cl)cc2)c(C(F)(F)F)o1,–,58.0,–,81.7,69.2,74.4,69.8,94.1,88.5,78.3
CC(C)(C)c1ccc(/C=C2\Oc3cc(O)ccc3C2=O)cc1,–,–,–,–,–,·,·,·,·,·
C/C(CC(C)C)=N\NS(=O)(=O)c1ccc(C)c([N+](=O)[O-])c1,–,–,–,–,85,–,–,–,–,–
O=C(Nc1cc([N+](=O)[O-])ccc1O)c1ccc2c(c1)C(=O)N(Cc1ccco1)C2=O,–,76,–,–,82,–,84,74,77,84
Cc1cc(C(=O)COC(=O)C2=COCCO2)c(C)n1-c1ccccc1,–,83,·,85,85,83,83,96,88,78
O=C(O)c1ccc(N2Cc3ccccc3C2)cc1O,–,65,–,–,70,–,71,89,90,75
CCC(=O)Nc1nc(C)c(-c2csc(Nc3ccccn3)n2)s1,–,59,–,–,–,52,69,86,–,58
O=C(Nc1ccccc1)Nc1ncc([N+](=O)[O-])s1,–,97,–,100,99,98,100,102,98,98
CCOC(=O)c1c(NC(=O)c2ccccc2N(C)S(=O)(=O)c2ccccc2)sc2c1CCCC2,–,–,–,–,–,·,·,·,·,·
CCC(=O)Nc1cc2nn(-c3ccc(OC)cc3)nc2cc1C,–,–,–,57,–,–,–,–,–,–
COc1ccc(-n2c(N)c(C(=O)NCc3ccco3)c3nc4ccccc4nc32)cc1,–,–,–,–,–,·,·,·,·,·
COc1ccc(C(=O)Nc2nnc(SCC(=O)NC3CCCC3)s2)c(OC)c1,–,–,–,63,64,–,–,–,–,–
SMILES,SENP8 block-1,SENP8 block-2,HSP90 refold inh,SENP7 inh,SENP6 inh,SENP8 confirm,SENP6 confirm,SENP7 conf,Casp3 SENP sel,SENP luc ctr
Cc1ccc(C)c(NC(=S)c2ccc3ccccc3n2)c1,–,–,–,–,–,·,·,·,·,·
O=C(Nc1cccc([N+](=O)[O-])c1)c1ccc(-c2ccccc2)cc1,–,–,–,–,–,·,·,·,·,·
O=C1/C(=C/c2ccc(O)cc2)COc2ccccc21,–,83,–,93,95,94,90,94,66,89
COc1cccc(COc2ccc3c(C)cc(=O)oc3c2)c1,–,68.1,–,71.3,76.6,–,75.0,90.4,64.9,62.0
N#C/C(=N\Nc1ccc([N+](=O)[O-])cc1)C(N)=S,47,91,–,92,98,97,98,102,97,90
c1ccc(-c2ccc(-c3cn4c(n3)CCC4)cc2)cc1,–,68.6,–,72.8,86.8,79.6,80.1,94.7,66.1,59.9
O=C(NC1=C(NC2CCS(=O)(=O)C2)C(=O)c2ccccc2C1=O)c1ccccc1 (stereo not given),87,60,–,–,86,–,86,55,93,–
O=C(Oc1ccc(Cl)c2ccccc12)N1CCCCC1,–,–,–,–,–,·,·,·,·,·
COc1ccc(/C=C2\Sc3ccc(C(=O)NCCN4CCCCCC4)cc3N(C)C2=O)cc1,–,–,–,–,–,·,·,·,·,·
NC(=O)c1cc([N+](=O)[O-])ccc1NCc1cccc2ccccc12,–,–,·,–,–,·,·,·,·,·
COc1ccc(CNC(=O)COC(=O)Cc2ccsc2)cc1,–,–,–,–,–,·,·,·,·,·
Cc1ccc(S(=O)(=O)O/N=C2/CCCc3occc32)cc1,–,–,–,–,–,·,·,·,·,·
N/C(=N\OC(=O)CCCc1ccccc1)c1ccccc1,–,–,–,–,–,·,·,·,·,·

# Screens: PubChem BioAssay, several laboratories
